Source: PubChem BioAssay
SUMO Mot1 rescue = SUMOylation pathway inhibition by Mot1-301 growth rescue; 1% of 320,000 active; AID 2716; S. cerevisiae Mot1-301 growth rescue, ATP luminescence, 38.5C; percent above DMSO median, 100 means doubled; growth rescue, % at 18.8 µM;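 active = every valid replicate shows activation above 250% relative to neutral control wells; inactive = the rest, any valid replicate at or below 250%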;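 note: OY570 slx delta 5 strain wells were the positive control but not used for scaling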
AHR act = human AHR activation. P35869. AHR-responsive luciferase reporter cells, luminescence. activation, % at 5 µM. 2.5% of 320,000 active. AID 2796; in the data active = activation above about 47%;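 note: 0% = vehicle wells and 100% = reference agonist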
NTR1 ag = NTR1 (human) agonism. P30989. NTR1-U2OS beta-arrestin-GFP spot imaging, agonist mode. activation, % at 20 µM. 0.17% of 330,000 active;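 active = activation at or above 40% of the spot to cytoplasm intensity ratio, with at least 20 cells analyzed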;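 note: 0% = DMSO without peptide and 100% = 100 nM NTR1 peptide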
Target sequence (P30989 whole entry, looked up): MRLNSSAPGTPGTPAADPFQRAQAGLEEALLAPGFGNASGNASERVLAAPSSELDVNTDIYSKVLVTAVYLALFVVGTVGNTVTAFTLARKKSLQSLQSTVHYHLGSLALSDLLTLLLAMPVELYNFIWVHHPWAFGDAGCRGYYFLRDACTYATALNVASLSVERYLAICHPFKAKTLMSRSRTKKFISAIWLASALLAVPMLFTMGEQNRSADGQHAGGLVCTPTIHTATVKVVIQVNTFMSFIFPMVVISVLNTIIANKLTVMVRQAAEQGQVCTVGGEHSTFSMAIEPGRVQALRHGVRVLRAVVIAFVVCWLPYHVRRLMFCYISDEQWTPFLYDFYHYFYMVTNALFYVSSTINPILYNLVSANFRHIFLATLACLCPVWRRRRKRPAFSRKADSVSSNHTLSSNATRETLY
Cardio protect = protects H9c2 cardiomyocytes from peroxide injury. protection from H2O2 cell death, % at 20 µM. H2O2 injury protection, ATPLite, 2 h. 0.63% of 360,000 active;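 active = compounds giving at least 50% protection of heart cells from peroxide-induced death in the single-dose screen, raw or plate-pattern-corrected value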;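 note: 0% = DMSO wells with peroxide and 100% = DMSO wells without peroxide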
AI-2 QS modul = Vibrio harveyi AI-2 quorum sensing modulation | AID 2094 | Vibrio harveyi JMH597 AI-2 luminescence/OD600 ratio, 9 h; stronger effect = lower value; strain lacks LuxN and CqsS sensors; 0 = neutral-control median | activity change, % at 7.5 µM | 0.4% of 300,000 active; in the data active = activity change below about -75%, passing the limit was not always enough;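 note: luminescence divided by OD600 gain over 9 h not by final OD600 alone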
GRIN3A LBD mod = modulates the human NR3A ligand-binding domain; NR3A LBD differential scanning fluorimetry, Tm shift; 0% = protein alone, 100% = glycine-bound protein; Tm shift relative to glycine control, % at 25 µM; 2.5% of 340,000 active; AID 1259313;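 active = melting temperature shift of at least 10% of the positive control shift, at one fixed dose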
Active calls of the source: *; / = not tested or not shown. A selection: hits, their analogues and other compounds. The true share with any hit is near 6.2%.

SMILES	SUMO Mot1 rescue	AHR act	NTR1 ag	Cardio protect	AI-2 QS modul	GRIN3A LBD mod
C/C(=N\Nc1cccc2cccnc12)c1ccc[nH]1	1	51*	2	-15	8	-6
COc1cccc(N2CCN(CC(=O)Nc3ccc(S(=O)(=O)N4CCCCCC4)cc3)CC2)c1	10	1	2	-9	/	-5
Cc1cccc2c(N)c3c(nc12)N(C)CC3	11	13	4	4	18	16*
C[C@H](O)[C@@H]1CN2CCc3c([nH]c4ccccc34)[C@@H]2C[C@@H]1N(C)Cc1cc(Cl)cc(Cl)c1	/	/	/	-7	/	/
COc1ccc(NC(=O)c2ccc(CNS(=O)(=O)c3cccc(OC)c3)cc2)cc1	39	9	2	2	14	-10
CC(C)(C)c1ccc(C(=O)Nc2ccc(C(=O)NCc3cccnc3)cc2)cc1	262	2	2	-6	12	-2
COc1ccc(-c2cn3c(C)c(C(=O)N4CCCc5ccccc54)sc3n2)cc1	18	-8	2	9	17	-3
CC1(C)SC(=S)N(/N=C/c2ccccc2O)C1N(O)C(=O)Nc1ccccc1 (stereo not drawn)	400	3	25	6	-9	1
CCc1nnc(SCC(=O)Nc2ccc(F)cc2)o1	-1	1	0	5	6	-2
CC(=O)Nc1cc(C)nn1-c1nc2ccccc2s1	-6	46	2	52*	39	-1
Cc1ccc(C(=O)OCC(=O)c2ccccc2)cc1	-21	-1	1	-15	-53	19*
Oc1c(Cl)cc(Cl)cc1C=Nc1ccc(N2CCOCC2)cc1	16	3	1	65*	27	2
O=C(NCCc1nnc2ccc(SCC(=O)N3CCCC3)nn12)c1ccccc1	175	0	0	4	30	0
CC(C)c1cc(N2CCN(C(=O)c3ccco3)CC2)n2c(nc3ccccc32)c1C#N	0	-1	5	52*	18	0
O=C(Cn1c(=O)n(-c2cccc(C(F)(F)F)c2)c(=O)c2sccc21)NCC1CCCO1 (stereo not drawn)	-3	-1	-2	4	6	-1
CC1=CC(C)(C)N(C(=O)CN2C(=O)c3ccccc3C2=O)c2ccccc21	15	0	1	-1	0	12*
CCc1ccc(-c2nc(NC(=O)c3ccc(OCC(=O)Nc4ccc(F)cc4)c(OC)c3)sc2C)cc1	0	5	0	10	10	2
CSc1nc2sc3c(c2c(=O)[nH]1)CC(C)(C)OC3	-16	0	0	7	7	-1
O=S(=O)(c1ccc2ccccc2c1)N1CCN(C(=S)Nc2ccc(F)c(Cl)c2)CC1	-5	2	13	-6	9	19*
Cc1ccsc1/C=C1\CCc2ccccc2C1=O	-17	50*	0	-10	0	1
Cc1occc1C(=O)Nc1ccc(OCc2ccccc2)cc1	-44	8	0	-6	2	26*
O=c1oc2ccccc2c2nccnc12	324*	1	-1	6	7	-2
Fc1ccc(OCc2nc(-c3ccc(Br)o3)no2)c(F)c1	23	4	-1	-6	-52	2
COc1ccc(NC(=O)c2[nH]c(C)c(C(C)=O)c2C)cc1S(=O)(=O)N1CCOCC1	-1	12	3	-2	19	-3
COc1ccc2sc(NC(=O)NC(=O)c3c(Cl)cccc3Cl)nc2c1	84	6	6	-4	0	18*
SMILES	SUMO Mot1 rescue	AHR act	NTR1 ag	Cardio protect	AI-2 QS modul	GRIN3A LBD mod
Cc1ccc(C(=O)Nc2cc([N+](=O)[O-])ccc2F)s1	-6	13	2	-9	12	12*
COc1ccccc1Nc1nc(-c2sc(NC(=O)CC(C)C)nc2C)cs1	-10	71*	15	-6	9	-8
O=C(NCC1CCCO1)c1sc2ccccc2c1Cl (stereo not drawn)	15	1	2	-15	16	11*
CCC(=O)Nc1ccc(-c2cc(-c3ccccc3)nc(-c3ccc(NC(=O)CC)cc3)n2)cc1	148	24	-1	13	22	16*
CCCCn1c(=N)n(CC(=O)c2ccc(Br)s2)c2ccccc21	-5	52*	4	-25	19	1
CSc1ccc(CN2CCC(Oc3ccc(C(=O)N4CCCC4)cc3)CC2)cc1	277*	1	0	-1	37	0
O=CNc1cc(-c2cccc(F)c2)cn2c(-c3ccc(F)c(Cl)c3)cnc12	/	/	/	6	/	/
O=C(Nc1cccc(S(=O)(=O)N2CCOCC2)c1)c1cc([N+](=O)[O-])ccc1N1CCOCC1	6	2	0	7	9	1
Cc1ccc(S(=O)(=O)N2C[C@]3(O)C[C@@H]4C(=O)N(c5ccccc5)C(=O)[C@@H]4C[C@]3(OC(=O)Nc3cccs3)C2)cc1	/	/	/	-6	/	/
CN(C)C(=O)c1ccc(-c2n[nH]c(=O)c3ccccc23)cc1	/	3	0	62*	46	-2
O=C(Nc1cccc(F)c1)Nc1ccc2c(c1)OCO2	3	/	1	-7	-5	37*
COc1ccccc1NC(=O)c1ccccc1NC(=O)c1cc(Cl)ccc1NC(=O)c1ccco1	-22	41	2	11	8	1
O=C(O)C1CCCC2CN3CCc4c([nH]c5ccccc45)C3C(O)C21 (stereo not drawn)	9	11	-1	12	13	1
Cc1ccc2c(c1)CCCN2C(=O)CCc1nc2ccccc2c(=O)[nH]1	-11	12	0	76*	/	1
COc1cccc(/C=C(\C#N)C(=O)NC2CCS(=O)(=O)C2)c1 (stereo not drawn)	9	-2	2	8	8	13*
O=C1NN=C2CCCCCCCCCCC12 (stereo not drawn)	/	/	/	1	/	/
Cc1ccccc1/C=N\NC(=O)c1csnn1	-13	51*	-1	-3	33	4
Cn1cc(/C=N/NC(=O)c2cc3cc(Br)ccc3o2)c2ccccc21	7	22	5	19	24	22*
COc1cc2c(cc1CNC[C@H]1O[C@@H](n3cnc4c(N)ncnc43)[C@H](O)[C@@H]1O)OCO2	-19	0	1	-3	/	-1
CCOc1ccccc1/C=N/Nc1ccccc1[N+](=O)[O-]	3	14	4	-12	15	5
